Reference: PubChem BioAssay (NCATS)
Records with an inconclusive call do not appear. Values without a mark were called inactive. Activity calls are given as the source filed them. The call rests on the fitted dose curve; in most records, active means well fitted curve in the direction sought with a large enough effect; inconclusive means small, poorly fitted or top-dose-only effect, or another doubt; inactive means no such curve, though single readings can be large; an effect the other way counts as inactive or inconclusive.

Target: Cytochrome P450 3A7 (Homo sapiens) (UniProt P24462)
Assay: Cytochrome P450 family 3 subfamily A member 7 (CYP3A7) small molecule antagonists: luciferase biochemical qHTS assay (AID 1963596); further: on the % scale 0 is the no-effect control and ±100 the full control effect
Conditions: P450-Glo CYP3A7 enzyme luminescence, 1 h; series mostly up to 57.4 µM; activity change, negative = inhibition: at the top concentration
Outline: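 In this luminescent screen, enzyme and proluciferin substrate meet test compound for 10 min before NADPH regeneration solution drives a 1 h room-temperature reaction; detection reagent halts turnover and luminescence is read 20 min later.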
Further: nearly all actives have a fitted effect of over 40% in size.

Sequence of Cytochrome P450 3A7 (Homo sapiens) (P24462 whole entry, looked up): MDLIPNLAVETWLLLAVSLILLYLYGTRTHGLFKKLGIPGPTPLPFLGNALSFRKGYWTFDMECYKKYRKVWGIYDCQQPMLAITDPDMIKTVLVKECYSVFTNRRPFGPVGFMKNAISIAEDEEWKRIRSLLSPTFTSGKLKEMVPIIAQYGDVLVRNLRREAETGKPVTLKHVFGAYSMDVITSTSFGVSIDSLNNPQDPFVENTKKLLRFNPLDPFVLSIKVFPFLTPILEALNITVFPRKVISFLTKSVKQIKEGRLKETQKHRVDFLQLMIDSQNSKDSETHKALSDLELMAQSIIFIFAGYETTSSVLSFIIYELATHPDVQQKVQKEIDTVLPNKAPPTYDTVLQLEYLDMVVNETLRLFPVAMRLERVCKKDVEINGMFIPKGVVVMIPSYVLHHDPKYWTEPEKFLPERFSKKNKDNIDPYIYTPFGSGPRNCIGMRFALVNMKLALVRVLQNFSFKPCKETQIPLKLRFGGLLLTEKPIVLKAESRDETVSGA

Going from `CCNCc1nc2c(N)nc3ccccc3c2n1CC(C)(C)O` to `Nc1nc(N)c2nc(-c3ccccc3)c(N)nc2n1`, the “activity change, negative = inhibition” value falls from 7.02% to -9.86%.

First: Oc1c(I)cc(Cl)c2cccnc12
Second: O=C(NCC(=O)N1CC[C@H](NC2CCC(O)(c3ccc(-c4ncccn4)cn3)CC2)C1)c1cccc(C(F)(F)F)c1 (stereo not given in full)
The “activity change, negative = inhibition” value of the first is lower: -22.9% for the first, -18.4% for the second.

Going from `OC[C@]1(O)OC[C@@H](O)[C@H](O)[C@@H]1O` to `CO/N=C(/C(=O)N[C@@H]1C(=O)N2C(C(=O)O)=C(Cn3nnc(C)n3)CS[C@H]12)c1csc(N)n1`, the “activity change, negative = inhibition” value rises from -6.16% to -6%.

Going from `CNc1nc(C)nc(N[C@H]2CCC[C@@H](C(=O)NCc3ccc(C#N)cc3C(F)(F)F)C2)n1` to `C[C@H](CN1CCCC1)C(=O)c1ccc(C(F)(F)F)cc1`, the “activity change, negative = inhibition” value falls from 4.59% to 1.26%.

In the case of `CCOC(N)=O`, the “activity change, negative = inhibition” value is reported as -0.648%.

Going from `CCCC(=O)O[C@]1(C(=O)COC(=O)CC)CC[C@H]2[C@@H]3CCC4=CC(=O)CC[C@]4(C)[C@H]3[C@@H](O)C[C@@]21C` to `CCOC(CN1CCN(CC(C)C(=O)c2ccccc2)CC1)c1ccccc1` (stereo not given), the “activity change, negative = inhibition” value falls from 25.5% [at 23.9 µM] to -21% [at 23.9 µM].

For `Oc1c(I)cc(I)c2cccnc12`, the Potency was “inactive”.

System: not listed separately
Assay: Viability qHTS for spleen associated tyrosine kinase inhibitor (SYKi) naive MV4-11 cells (AID 1963823); further: potency means the concentration at half of the fitted maximal effect
Conditions: MV4-11 AML viability, CellTiter-Glo luminescence, 72 h; series mostly up to 45 µM; viability (% of control): at the top concentration
Outline: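 Seeding of 500 SYKi-naive MV4-11 cells per well onto pre-dispensed compounds preceded a 72 hr incubation at 37 C. Luminescent CellTiter-Glo signal, read after 10 min at room temperature, reflected viable cells.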

First: CC(=O)OC[C@]12[C@H](OC(C)=O)[C@H](OC(=O)c3ccccc3)[C@@H]3[C@@H](OC(C)=O)[C@]1(OC3(C)C)[C@H](C)C[C@H](OC(C)=O)[C@@H]2OC(=O)c1ccccc1
Second: C=C1[C@@H]2CC[C@@H]3[C@@](CCC4C(C(=O)O)(C(=O)O)C[C@@H](O[C@@H]5O[C@H](CO)[C@@H](O)[C@H](O)[C@H]5OC(=O)CC(C)C)C[C@]43C)(C2)[C@H]1O (stereo not given in full)
The “viability (% of control)” value of the first is lower: 24% [at 17.3 µM] for the first, 51.5% [at 17.3 µM] for the second.

First: COc1cc([C@@H](O[C@@H]2O[C@H](CO)[C@@H](O)[C@H](O)[C@H]2O)[C@@H]2CO[C@H](c3ccc(O)c(OC)c3)[C@H]2CO)ccc1O
Second: COc1cc(CC(COC2OC(CO)C(O)C(O)C2O)c2cc(/C=C/CO)cc(OC)c2O)ccc1O (stereo not given)
The “viability (% of control)” value of the first is lower: 75.3% [at 17.3 µM] for the first, 80.3% [at 17.3 µM] for the second.

First: CC(C(O)/C=C/C(C)(C)O)C1CCC2(C)C3C(=O)C=C4C(CCC(O)C4(C)C)C3(C)CCC12C (stereo not given)
Second: C/C(=C/CCC(CO)C1CCC2(C)C3CCC4C(C)(C)C(OC5OC(CO)C(O)C(O)C5O)CC(O)C45CC35CCC12C)COC1OC(CO)C(O)C(O)C1O (stereo not given)
The “viability (% of control)” value of the first is higher: 82.3% [at 17.3 µM] for the first, 63% [at 17.3 µM] for the second.

In the case of `O=S(=O)(c1ccc(S(=O)(=O)n2cnc3ccccc32)cc1)N1CCCCCC1`, the “viability (% of control)” value is reported as 72.2% [at 17.3 µM].

Going from `C=C1CC[C@H]2[C@@](C)(CCC[C@@]2(C)C(=O)O)[C@@H]1CCC(C)CCO` (stereo not given in full) to `C=C1CC[C@H]2[C@@](C)(CCC(O)[C@@]2(C)CO)[C@@H]1CCC1=CCOC1=O` (stereo not given in full), the “viability (% of control)” value falls from 85.6% to 34.7%.

Going from `CCc1c(C)nc2c(-c3cnn(-c4cc(CO)ccn4)c3)c[nH]n2c1=O` to `CCC(CC)n1ccc2c(C(=O)NCc3c(C)cc(C)[nH]c3=O)cc(C#N)cc21`, the “viability (% of control)” value falls from 112% to 88.2%.

First: O=C(O)c1ccc(N2C(=O)/C(=C/c3ccc(-c4ccc([N+](=O)[O-])cc4)o3)C=C2c2ccccc2)cc1
Second: Cc1ccc(C2(C(=O)N3CCC(n4nc(-c5ccccc5)oc4=O)CC3)CC2)cc1
The “viability (% of control)” value of the first is lower: 55.8% for the first, 68.3% for the second.

Compared with `CC1(C)CCC[C@@]2(C)[C@H]1[C@H](O)C=C1COC(=O)[C@@]12O`, `CC1(C)C[C@H](O)C[C@@]2(C)[C@H]1[C@H](O)C=C1COC(=O)[C@@]12O` is lower in “viability (% of control)” value: 64.1% for the first, 58.3% for the second.

Going from `COc1cc(O)c2c(c1)C1=C[C@H](O)[C@@H](O)C[C@]1(C)OC2=O` to `C=C1CCC(OC(C)=O)C2(C)CC3OC(=O)C(C)=C3CC12` (stereo not given), the “viability (% of control)” value rises from 78% to 91.5%.

Compared with `CC(=O)OC(CSC1CCC(=O)OC(C)CCC(=O)C1)C(=O)O` (stereo not given), `CC1=CC(=O)C(=C(C)C)CC2C1CCC2(C)O` (stereo not given) is higher in “viability (% of control)” value: 72% for the first, 85.5% for the second.

In the case of `CC(C)=CCC/C(C)=C/CO[C@@H]1O[C@H](CO)[C@@H](O)[C@H](O)[C@H]1O`, the “viability (% of control)” value is reported as 85.2%.

With `COc1ccc(NC(=O)c2ccc(-c3ccc(-c4nnc(C)o4)cc3C)cc2)cc1N1CCN(C)CC1` the Potency was 23.1 µM (active).
In the case of `CNCCC(Oc1ccc(C(F)(F)F)cc1)c1ccccc1` (stereo not given), the Potency is reported as 18.8 µM (active).
With `O=C(NCC(=O)N1CCCC1)Nc1ccc2ccccc2c1` the Potency was 5.8 µM (active).
For `CC(=O)O[C@H]1CC2C(COC(=O)CC(C)C)=CO[C@@H](OC(=O)CC(C)C)C2[C@]12CO2` (stereo not given in full), the Potency was 1.42 µM (active).
In the case of `C/C=C(/C=C(C)/C=C/C=C/C=C(\C)C(=O)C12OC1C(O)(CCO)NC2=O)C(=O)OC` (stereo not given), the Potency is reported as 8.93 µM (active).
For `C=C1[C@@H](C)[C@H]2[C@H](Cc3c[nH]c4ccccc34)NC(=O)[C@]23C(=O)/C=C/C(=O)[C@H](O)/C(C)=C\[C@@H](C)C/C=C/[C@H]3[C@@H]1O`, the Potency was 2 µM (active).
For `C[C@@H]1CC2C3C[C@H](F)C4=CC(=O)C=C[C@]4(C)[C@@]3(F)[C@@H](O)C[C@]2(C)[C@@]1(OC(=O)c1ccco1)C(=O)SCF` (stereo not given in full), the Potency was 6.61 µM (active).

For `C/C=C(/C)C(=O)OC1C(OC(C)=O)C23C(O)OC4(CCC5C6(C)CCC(OC7OC(C(=O)O)C(O)C(OC8OC(CO)C(O)C(O)C8OC8OC(C)C(O)C(O)C8OC8OCC(O)C(O)C8O)C7OC7OC(CO)C(O)C(O)C7O)C(C)(C)C6CCC5(C)C4(C)CC2OC(C)=O)C3CC1(C)C` (stereo not given), the viability (% of control) was 43.2% [at 9.25 µM].
